What was measured:
[1] = target: T1, Inhibitor of nuclear factor kappa-B kinase subunit epsilon (Homo sapiens) (UniProt Q14164); settings: at 1 µM;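 also: reported values are averaged percent inhibition figures against human IKKε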
T1 sequence (whole entry): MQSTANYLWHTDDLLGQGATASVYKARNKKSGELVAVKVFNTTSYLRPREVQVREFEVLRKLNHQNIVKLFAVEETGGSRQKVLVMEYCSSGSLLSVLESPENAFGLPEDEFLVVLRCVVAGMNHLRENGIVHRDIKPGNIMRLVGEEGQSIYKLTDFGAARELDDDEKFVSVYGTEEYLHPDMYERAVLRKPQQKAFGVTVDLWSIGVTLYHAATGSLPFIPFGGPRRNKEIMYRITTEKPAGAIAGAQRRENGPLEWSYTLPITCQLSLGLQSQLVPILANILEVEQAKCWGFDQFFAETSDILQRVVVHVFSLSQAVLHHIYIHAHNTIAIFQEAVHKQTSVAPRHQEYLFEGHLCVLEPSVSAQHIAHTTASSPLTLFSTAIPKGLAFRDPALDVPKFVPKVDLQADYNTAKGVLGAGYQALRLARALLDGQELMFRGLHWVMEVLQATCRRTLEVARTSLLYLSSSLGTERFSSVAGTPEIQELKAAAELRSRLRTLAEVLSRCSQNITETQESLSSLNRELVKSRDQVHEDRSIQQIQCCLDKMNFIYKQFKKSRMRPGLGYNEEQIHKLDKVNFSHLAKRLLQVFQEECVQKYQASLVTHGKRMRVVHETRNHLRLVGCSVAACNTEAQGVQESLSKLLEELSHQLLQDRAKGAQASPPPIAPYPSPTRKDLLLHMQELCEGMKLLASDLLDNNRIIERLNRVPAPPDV

[2] = target: T2, Serine/threonine-protein kinase Nek1 (Homo sapiens) (UniProt Q96PY6); settings: at 0.1 µM
T2 sequence (whole entry): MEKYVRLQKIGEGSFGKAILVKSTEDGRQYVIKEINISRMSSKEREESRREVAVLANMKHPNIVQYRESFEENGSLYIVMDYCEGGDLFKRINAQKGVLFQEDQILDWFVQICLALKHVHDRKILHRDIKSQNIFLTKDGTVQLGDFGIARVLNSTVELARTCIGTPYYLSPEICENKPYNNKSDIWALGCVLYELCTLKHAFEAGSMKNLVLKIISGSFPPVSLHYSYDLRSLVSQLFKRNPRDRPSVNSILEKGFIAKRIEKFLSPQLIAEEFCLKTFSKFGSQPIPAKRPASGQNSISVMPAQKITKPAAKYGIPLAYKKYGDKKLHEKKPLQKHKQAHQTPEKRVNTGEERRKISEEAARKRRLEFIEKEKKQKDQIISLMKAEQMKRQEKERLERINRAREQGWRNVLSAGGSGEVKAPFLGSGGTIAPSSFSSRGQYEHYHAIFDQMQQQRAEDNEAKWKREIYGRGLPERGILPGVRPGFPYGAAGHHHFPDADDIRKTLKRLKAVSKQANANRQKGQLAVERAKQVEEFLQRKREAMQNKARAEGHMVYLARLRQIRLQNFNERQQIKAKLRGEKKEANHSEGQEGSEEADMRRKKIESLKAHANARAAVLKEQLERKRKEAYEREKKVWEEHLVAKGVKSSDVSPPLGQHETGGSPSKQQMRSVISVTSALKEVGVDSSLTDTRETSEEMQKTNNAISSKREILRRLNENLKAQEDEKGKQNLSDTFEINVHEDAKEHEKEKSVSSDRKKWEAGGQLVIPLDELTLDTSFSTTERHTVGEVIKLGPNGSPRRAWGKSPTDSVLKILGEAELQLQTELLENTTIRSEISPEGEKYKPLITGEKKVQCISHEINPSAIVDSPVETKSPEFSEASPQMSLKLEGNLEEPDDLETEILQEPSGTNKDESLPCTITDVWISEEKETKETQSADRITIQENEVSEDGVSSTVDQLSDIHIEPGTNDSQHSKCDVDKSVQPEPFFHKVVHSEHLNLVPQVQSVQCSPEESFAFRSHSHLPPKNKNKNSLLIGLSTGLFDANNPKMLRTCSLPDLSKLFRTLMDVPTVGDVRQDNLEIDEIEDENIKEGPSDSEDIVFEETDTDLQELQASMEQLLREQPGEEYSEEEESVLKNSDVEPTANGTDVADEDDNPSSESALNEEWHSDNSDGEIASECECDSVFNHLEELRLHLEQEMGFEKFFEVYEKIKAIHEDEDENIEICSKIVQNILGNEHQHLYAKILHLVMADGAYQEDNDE

[3] = target: T2, Serine/threonine-protein kinase Nek1 (Homo sapiens); settings: at 1 µM
[4] = target: T3, Serine/threonine-protein kinase Nek2 (Homo sapiens) (UniProt P51955); settings: at 0.1 µM
T3 sequence (whole entry): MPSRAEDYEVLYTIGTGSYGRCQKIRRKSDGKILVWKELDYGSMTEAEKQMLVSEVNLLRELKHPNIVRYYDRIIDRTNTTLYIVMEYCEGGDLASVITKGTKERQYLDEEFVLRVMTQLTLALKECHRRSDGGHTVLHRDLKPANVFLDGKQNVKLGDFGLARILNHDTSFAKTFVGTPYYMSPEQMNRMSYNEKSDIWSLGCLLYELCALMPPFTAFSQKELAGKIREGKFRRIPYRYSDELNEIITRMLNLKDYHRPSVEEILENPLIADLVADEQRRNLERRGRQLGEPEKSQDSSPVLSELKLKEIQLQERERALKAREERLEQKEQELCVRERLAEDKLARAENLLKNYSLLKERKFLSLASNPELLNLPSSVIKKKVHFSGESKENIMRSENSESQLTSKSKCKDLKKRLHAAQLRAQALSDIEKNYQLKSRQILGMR

[5] = target: T3, Serine/threonine-protein kinase Nek2 (Homo sapiens); settings: at 1 µM
[6] = target: Serine/threonine-protein kinase Nek6 (Homo sapiens) (UniProt Q9HC98); settings: at 0.1 µM
[7] = target: Serine/threonine-protein kinase Nek6 (Homo sapiens) (UniProt Q9HC98); settings: at 1 µM
[8] = target: Serine/threonine-protein kinase Nek7 (Homo sapiens) (UniProt Q8TDX7); settings: at 0.1 µM
[9] = target: Serine/threonine-protein kinase Nek7 (Homo sapiens) (UniProt Q8TDX7); settings: at 1 µM
[10] = target: T4, Serine/threonine-protein kinase Nek9 (Homo sapiens) (UniProt Q8TD19); settings: at 0.1 µM
T4 sequence (whole entry): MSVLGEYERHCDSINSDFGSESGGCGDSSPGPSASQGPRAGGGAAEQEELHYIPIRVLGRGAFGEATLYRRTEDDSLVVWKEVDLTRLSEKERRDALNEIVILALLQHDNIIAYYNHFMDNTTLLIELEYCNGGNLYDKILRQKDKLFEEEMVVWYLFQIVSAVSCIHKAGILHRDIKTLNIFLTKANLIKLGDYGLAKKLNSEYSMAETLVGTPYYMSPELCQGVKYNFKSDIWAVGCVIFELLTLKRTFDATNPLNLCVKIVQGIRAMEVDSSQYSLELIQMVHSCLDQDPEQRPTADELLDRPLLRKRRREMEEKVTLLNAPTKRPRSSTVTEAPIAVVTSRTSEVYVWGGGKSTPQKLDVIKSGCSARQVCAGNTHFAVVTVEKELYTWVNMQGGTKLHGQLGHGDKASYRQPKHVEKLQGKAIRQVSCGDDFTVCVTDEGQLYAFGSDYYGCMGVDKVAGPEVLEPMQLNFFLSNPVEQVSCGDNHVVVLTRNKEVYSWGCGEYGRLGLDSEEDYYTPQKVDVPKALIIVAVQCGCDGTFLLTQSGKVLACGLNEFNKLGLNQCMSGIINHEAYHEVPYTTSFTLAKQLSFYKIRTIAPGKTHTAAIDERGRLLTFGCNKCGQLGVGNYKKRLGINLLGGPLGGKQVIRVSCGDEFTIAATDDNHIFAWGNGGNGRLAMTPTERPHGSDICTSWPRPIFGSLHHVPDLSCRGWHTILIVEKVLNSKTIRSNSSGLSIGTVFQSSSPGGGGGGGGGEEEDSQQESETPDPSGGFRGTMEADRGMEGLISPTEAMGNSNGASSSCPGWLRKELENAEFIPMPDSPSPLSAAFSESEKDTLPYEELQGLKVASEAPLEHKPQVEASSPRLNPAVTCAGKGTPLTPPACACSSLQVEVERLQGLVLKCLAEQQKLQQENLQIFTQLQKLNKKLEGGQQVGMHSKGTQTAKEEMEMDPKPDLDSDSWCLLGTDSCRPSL

[11] = target: T4, Serine/threonine-protein kinase Nek9 (Homo sapiens); settings: at 1 µM
[12] = target: Serine/threonine-protein kinase PLK1 (Homo sapiens) (UniProt P53350); settings: at 0.1 µM
[13] = target: Serine/threonine-protein kinase PLK1 (Homo sapiens) (UniProt P53350); settings: at 1 µM
[14] = target: T5, Dual specificity protein kinase TTK (Homo sapiens) (UniProt P33981); settings: at 0.1 µM
T5 sequence (whole entry): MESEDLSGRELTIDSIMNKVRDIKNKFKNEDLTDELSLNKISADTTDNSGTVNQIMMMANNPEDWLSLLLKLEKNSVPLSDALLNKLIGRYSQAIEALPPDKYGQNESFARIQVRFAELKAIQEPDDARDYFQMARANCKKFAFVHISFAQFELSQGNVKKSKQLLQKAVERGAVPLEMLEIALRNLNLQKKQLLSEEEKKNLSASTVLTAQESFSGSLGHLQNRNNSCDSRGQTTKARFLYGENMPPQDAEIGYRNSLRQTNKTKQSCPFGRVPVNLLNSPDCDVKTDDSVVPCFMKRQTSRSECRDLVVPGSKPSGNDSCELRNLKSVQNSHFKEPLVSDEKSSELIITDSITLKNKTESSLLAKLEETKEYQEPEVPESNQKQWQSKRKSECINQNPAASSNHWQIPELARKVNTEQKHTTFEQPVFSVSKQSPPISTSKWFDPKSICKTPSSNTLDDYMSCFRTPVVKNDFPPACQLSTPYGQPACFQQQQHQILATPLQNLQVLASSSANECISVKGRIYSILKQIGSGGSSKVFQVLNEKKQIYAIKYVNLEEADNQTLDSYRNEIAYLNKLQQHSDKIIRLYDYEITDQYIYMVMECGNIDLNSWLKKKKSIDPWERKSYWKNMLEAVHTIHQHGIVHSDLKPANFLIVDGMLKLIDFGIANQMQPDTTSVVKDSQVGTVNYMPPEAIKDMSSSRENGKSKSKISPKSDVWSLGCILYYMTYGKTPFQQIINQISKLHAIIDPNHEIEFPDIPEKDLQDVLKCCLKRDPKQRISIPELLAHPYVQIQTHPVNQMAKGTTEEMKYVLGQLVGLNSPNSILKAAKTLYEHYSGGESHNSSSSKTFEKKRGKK

[15] = tested on: T6, Receptor-type tyrosine-protein kinase FLT3 (Homo sapiens), P36888 [D835Y]; settings: at 1 µM
T6 sequence (whole entry): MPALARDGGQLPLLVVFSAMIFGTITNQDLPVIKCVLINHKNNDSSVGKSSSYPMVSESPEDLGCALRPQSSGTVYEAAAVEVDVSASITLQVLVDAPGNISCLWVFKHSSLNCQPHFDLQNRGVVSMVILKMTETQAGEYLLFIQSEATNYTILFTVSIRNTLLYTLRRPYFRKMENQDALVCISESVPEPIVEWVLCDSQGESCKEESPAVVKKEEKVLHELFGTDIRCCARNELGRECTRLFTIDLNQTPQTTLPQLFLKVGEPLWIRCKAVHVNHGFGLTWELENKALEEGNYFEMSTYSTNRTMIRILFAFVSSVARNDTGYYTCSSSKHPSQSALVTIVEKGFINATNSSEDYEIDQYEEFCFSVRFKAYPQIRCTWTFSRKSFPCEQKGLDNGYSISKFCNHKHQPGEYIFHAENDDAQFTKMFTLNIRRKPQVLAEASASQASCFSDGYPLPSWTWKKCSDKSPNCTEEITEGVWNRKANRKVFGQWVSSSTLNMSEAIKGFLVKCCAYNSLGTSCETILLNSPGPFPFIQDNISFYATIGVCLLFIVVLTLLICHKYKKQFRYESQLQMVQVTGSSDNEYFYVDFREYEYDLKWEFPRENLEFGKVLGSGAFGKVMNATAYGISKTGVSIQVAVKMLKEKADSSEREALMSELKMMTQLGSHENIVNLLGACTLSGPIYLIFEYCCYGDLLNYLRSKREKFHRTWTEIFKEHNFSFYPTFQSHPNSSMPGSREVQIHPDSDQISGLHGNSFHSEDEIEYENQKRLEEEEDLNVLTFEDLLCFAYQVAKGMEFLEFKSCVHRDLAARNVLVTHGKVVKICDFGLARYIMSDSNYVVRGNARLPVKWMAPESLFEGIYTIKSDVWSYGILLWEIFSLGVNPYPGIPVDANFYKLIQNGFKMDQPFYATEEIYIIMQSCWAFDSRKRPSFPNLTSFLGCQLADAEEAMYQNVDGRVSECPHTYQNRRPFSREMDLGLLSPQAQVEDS

[16] = target: Vascular endothelial growth factor receptor 3 (Homo sapiens) (UniProt P35916); settings: at 0.1 µM
[17] = target: Vascular endothelial growth factor receptor 3 (Homo sapiens) (UniProt P35916); settings: at 1 µM
[18] = target: Macrophage colony-stimulating factor 1 receptor (Homo sapiens) (UniProt P07333); settings: at 0.1 µM
[19] = target: Macrophage colony-stimulating factor 1 receptor (Homo sapiens) (UniProt P07333); settings: at 1 µM
[20] = target: Tyrosine-protein kinase Fyn (Homo sapiens) (UniProt P06241); settings: at 0.1 µM
Chain of Tyrosine-protein kinase Fyn (Homo sapiens) (P06241 2-537 limits assumed): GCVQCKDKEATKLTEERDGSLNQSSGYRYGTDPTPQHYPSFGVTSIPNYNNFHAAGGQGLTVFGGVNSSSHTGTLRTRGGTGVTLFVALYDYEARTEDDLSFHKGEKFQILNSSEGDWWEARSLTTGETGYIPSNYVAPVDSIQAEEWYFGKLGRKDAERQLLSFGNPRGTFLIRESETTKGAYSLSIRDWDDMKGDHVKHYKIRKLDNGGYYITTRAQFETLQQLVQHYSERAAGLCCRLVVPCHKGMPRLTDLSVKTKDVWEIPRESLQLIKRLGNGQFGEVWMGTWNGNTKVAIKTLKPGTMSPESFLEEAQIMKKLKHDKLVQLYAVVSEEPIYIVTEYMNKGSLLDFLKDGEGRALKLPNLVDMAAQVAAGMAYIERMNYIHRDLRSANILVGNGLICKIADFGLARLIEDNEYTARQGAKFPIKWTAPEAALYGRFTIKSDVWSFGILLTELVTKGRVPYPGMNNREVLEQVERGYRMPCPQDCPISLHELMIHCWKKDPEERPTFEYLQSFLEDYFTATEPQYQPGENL

Chain of Vascular endothelial growth factor receptor 3 (Homo sapiens) (P35916 whole entry): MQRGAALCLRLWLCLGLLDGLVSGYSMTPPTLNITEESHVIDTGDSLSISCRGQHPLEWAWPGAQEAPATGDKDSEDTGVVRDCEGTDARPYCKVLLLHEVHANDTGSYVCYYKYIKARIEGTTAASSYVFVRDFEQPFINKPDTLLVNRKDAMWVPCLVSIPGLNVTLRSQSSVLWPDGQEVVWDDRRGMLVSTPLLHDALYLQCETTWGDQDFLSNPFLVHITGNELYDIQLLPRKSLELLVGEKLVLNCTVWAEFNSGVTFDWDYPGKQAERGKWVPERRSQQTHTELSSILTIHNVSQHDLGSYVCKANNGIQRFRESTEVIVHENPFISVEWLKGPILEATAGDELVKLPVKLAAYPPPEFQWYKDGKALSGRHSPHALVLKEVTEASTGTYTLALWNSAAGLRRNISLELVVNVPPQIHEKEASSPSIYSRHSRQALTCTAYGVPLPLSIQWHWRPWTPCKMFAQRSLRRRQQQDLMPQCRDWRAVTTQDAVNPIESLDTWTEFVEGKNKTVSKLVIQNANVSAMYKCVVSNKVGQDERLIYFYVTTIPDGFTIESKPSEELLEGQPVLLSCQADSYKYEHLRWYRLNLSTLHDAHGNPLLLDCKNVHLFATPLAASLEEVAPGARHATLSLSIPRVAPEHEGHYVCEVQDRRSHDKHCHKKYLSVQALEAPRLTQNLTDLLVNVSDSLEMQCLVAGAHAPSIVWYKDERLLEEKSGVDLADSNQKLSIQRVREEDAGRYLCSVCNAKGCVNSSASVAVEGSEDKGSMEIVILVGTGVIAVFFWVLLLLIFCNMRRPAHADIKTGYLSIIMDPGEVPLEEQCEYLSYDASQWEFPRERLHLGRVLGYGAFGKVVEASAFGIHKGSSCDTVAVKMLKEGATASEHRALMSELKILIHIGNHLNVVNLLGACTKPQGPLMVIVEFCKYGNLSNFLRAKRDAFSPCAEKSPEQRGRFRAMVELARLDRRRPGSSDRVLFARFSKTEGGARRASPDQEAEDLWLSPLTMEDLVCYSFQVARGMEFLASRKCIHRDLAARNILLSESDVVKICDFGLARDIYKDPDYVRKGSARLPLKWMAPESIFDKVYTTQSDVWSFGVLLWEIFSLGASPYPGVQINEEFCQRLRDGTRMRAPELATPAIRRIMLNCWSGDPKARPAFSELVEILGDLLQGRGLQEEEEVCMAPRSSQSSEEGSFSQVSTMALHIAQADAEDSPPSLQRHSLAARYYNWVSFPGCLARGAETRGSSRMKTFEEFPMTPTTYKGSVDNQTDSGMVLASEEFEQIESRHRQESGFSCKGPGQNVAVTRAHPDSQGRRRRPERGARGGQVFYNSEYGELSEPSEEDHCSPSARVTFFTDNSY
Chain of Serine/threonine-protein kinase Nek7 (Homo sapiens) (Q8TDX7 whole entry, looked up): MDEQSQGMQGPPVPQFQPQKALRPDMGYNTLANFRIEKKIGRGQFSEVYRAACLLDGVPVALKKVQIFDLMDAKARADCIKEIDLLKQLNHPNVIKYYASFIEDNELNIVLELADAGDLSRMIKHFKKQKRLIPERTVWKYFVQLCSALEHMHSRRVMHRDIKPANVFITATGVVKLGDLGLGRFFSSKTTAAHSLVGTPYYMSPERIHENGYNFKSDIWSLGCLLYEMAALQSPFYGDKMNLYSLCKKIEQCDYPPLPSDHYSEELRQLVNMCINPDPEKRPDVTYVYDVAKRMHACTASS
Chain of Macrophage colony-stimulating factor 1 receptor (Homo sapiens) (P07333 whole entry): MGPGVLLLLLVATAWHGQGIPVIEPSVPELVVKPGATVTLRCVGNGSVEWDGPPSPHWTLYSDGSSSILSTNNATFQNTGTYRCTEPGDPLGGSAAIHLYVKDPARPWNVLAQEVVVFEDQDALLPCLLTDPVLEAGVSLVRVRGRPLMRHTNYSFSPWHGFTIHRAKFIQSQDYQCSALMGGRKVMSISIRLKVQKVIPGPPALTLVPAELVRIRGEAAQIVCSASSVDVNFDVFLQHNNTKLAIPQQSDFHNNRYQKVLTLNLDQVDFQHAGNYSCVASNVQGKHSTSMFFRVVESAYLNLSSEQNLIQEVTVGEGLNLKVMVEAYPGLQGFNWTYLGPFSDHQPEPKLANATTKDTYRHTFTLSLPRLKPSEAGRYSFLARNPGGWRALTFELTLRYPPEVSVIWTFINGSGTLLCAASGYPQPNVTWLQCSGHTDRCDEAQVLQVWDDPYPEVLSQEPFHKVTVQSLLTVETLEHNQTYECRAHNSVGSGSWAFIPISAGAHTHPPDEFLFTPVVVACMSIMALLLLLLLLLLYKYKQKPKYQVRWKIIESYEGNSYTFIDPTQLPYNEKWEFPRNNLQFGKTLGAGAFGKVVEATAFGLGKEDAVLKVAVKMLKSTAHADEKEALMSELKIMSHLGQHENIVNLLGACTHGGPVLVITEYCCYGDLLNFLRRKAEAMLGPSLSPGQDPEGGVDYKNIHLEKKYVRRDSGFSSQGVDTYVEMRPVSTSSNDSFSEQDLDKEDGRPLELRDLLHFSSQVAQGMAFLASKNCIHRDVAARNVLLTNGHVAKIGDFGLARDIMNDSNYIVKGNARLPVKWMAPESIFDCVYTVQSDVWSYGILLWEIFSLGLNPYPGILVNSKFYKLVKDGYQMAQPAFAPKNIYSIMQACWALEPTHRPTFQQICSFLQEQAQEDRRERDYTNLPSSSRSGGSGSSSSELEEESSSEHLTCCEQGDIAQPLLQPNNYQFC
Chain of Serine/threonine-protein kinase PLK1 (Homo sapiens) (P53350 whole entry): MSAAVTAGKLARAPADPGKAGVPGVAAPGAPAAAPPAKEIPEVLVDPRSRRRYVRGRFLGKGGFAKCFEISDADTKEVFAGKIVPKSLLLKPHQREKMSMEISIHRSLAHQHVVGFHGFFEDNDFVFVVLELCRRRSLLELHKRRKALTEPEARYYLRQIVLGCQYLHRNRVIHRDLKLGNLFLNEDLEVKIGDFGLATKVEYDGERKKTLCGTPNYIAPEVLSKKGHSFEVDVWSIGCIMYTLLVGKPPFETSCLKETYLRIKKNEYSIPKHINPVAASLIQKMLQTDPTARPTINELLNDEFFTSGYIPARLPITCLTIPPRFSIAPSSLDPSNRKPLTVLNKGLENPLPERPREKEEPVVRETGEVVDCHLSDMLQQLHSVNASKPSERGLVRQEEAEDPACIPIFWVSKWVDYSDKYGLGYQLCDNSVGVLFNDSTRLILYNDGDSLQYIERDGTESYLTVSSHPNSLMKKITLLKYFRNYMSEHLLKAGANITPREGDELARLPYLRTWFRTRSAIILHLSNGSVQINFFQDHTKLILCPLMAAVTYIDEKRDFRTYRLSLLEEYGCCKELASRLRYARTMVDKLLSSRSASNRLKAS
Chain of Serine/threonine-protein kinase Nek6 (Homo sapiens) (Q9HC98 whole entry): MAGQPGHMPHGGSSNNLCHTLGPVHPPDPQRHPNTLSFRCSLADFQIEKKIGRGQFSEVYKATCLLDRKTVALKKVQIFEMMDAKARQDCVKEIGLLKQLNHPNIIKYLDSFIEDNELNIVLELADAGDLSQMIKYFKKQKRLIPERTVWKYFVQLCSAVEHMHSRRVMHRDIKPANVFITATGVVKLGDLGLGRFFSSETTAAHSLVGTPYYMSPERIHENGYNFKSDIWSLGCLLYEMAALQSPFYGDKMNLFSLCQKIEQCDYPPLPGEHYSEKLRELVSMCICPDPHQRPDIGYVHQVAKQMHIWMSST

SMILES	inhibition [1]	inhibition [2]	inhibition [3]	inhibition [4]	inhibition [5]	inhibition [6]	inhibition [7]	inhibition [8]	inhibition [9]	inhibition [10]	inhibition [11]	inhibition [12]	inhibition [13]	inhibition [14]	inhibition [15]	inhibition [16]	inhibition [17]	inhibition [18]	inhibition [19]	inhibition [20]
CCCN1CCC(c2ccc(Nc3nc(Nc4cc(F)ccc4C(N)=O)c4cc[nH]c4n3)c(OC)c2)CC1	5.85%	4.68%	21.6%	4.85%	17.6%	4.35%	8.4%	7.49%	8.87%	8.38%	32.5%	12.5%	49.8%	81.5%	56%	-1.93%	2.22%	34.3%	81.5%	3.91%
Fc1ccc(-c2cc(-c3c[nH]nc3-c3ccccn3)ccn2)cc1	7.34%	2.81%	0.44%	4.38%	3.61%	4.06%	7.77%	6.08%	4.43%	7.41%	12.6%	3.3%	3.1%	11.3%	0.71%	-1.38%	1.05%	0.08%	3.27%	3.45%
Fc1ccc(-c2nn3ccccc3c2-c2ccncc2)cc1	0.04%	1.98%	1.91%	1.2%	1.45%	0.37%	1.47%	3.72%	2.56%	5.49%	1.86%	1.11%	0.66%	1.74%	1.27%	-0.54%	1.83%	-0.59%	7.67%	0.52%
COc1cccc(-n2ncc3c(N/N=C/c4ccc(F)cc4)ncnc32)c1	8.08%	2.09%	4.05%	3.93%	2.32%	2.71%	3.01%	1.25%	3.29%	1.55%	6.76%	1.91%	4.22%	7.93%	12.3%	7.04%	6.84%	6.04%	5.69%	8.43%

Reference: ChEMBL document CHEMBL1961873, “Compounds: GSK PKIS; Assays: Nanosyn kinase panel” (2012)
